Measured values reported in PubChem BioAssay AID1159580 (chemical genetic matrix, 2015).
Among all 5,500 compounds or so, about 2,000 (36%) were called active. Not shown: some 18% with an inconclusive outcome. Cut-off read from the data, not from the text of the source: active = normalized growth mostly below about 0.91 (no sharp cut-off); inconclusive = no clear call, values can overlap the other calls; inactive = mostly above about 0.92. The list shows a part of the results.

Test: chemical genetic growth profiling, strain panel (AID 1159580);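 note: tested at 20 µM; growth read once vehicle control cultures reached saturation at 30 °C; 1 = growth at the plate median or of vehicle wells; lower values mean less growth of the strain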
Conditions: S. cerevisiae deletion strains, growth OD
[1] = locus YAL040C, strain CLN3, hits give low values
[2] = locus YCL061C, strain MRC1 (second series), hits give low values
[3] = locus YDR363W, strain ESC2, hits give low values
[4] = locus YER002W, strain NOP16, hits give low values
[5] = locus YNL175C, strain NOP13, hits give low values
[6] = locus YNL197C, strain WHI3, hits give low values
[7] = locus YNL224C, strain SQS1, hits give low values
[8] = locus YOR083W, strain WHI5 (second series), hits give low values

Measured: normalized growth

Nc1nc(Nc2ccccc2)nc2c1ncn2[C@@H]1O[C@H](CO)[C@H](O)C1O (stereo partly drawn)
inactive: locus YAL013W, strain DEP1, hits give low values 0.982 | [1] 1.05 | [2] 0.999 | locus YDR150W, strain NUM1, hits give low values 0.999 | [3] 1.02 | [4] 1 | locus YMR263W, strain SAP30, hits give low values 1 | locus YMR307W, strain GAS1, hits give low values 1 | [5] 1.01 | [6] 1.01 | [7] 1.01 | [8] 1.02

N[C@H](C(=O)O)c1cc(O)cc(O)c1
inactive: [1] 0.975 | [2] 0.995 | [3] 0.949 | [4] 0.985 | [5] 1.02 | [6] 0.996 | [7] 1.01 | locus YNL322C, strain KRE1, hits give low values 0.982 | [8] 0.999 | locus YPL055C, strain LGE1, hits give low values 0.956 | locus YPL241C, strain CIN2, hits give low values 0.991

C[C@H]1O[C@H](OC2[C@@H](O)[C@@H](O)C(O)[C@H](O)[C@H]2O)[C@@H](N)C[C@@H]1N=C(N)C(=O)O (stereo partly drawn)
inactive: locus YAL021C, strain ccr4, hits give low values 0.989 | locus YAL026C, strain drs2, hits give low values 0.995 | locus YAL030W, strain snc1, hits give low values 1 | locus YBL061C, strain skt5, hits give low values 0.996 | locus YBR009C, strain hhf1, hits give low values 1.05 | locus YBR023C, strain chs3, hits give low values 0.99 | locus YBR171W, strain sec66, hits give low values 0.911 | locus YBR231C, strain swc5, hits give low values 0.999 | locus YBR279W, strain paf1, hits give low values 0.986 | locus YCL011C, strain gbp2, hits give low values 0.979 | locus YCL016C, strain dcc1, hits give low values 1 | locus YCL061C, strain MRC1, hits give low values 0.999 | locus YCL069W, strain vba3, hits give low values 1 | locus YCR088W, strain abp1, hits give low values 0.983 | locus YDL005C, strain med2, hits give low values 0.986 | locus YDL040C, strain nat1, hits give low values 0.992 | locus YDR001C, strain nth1, hits give low values 0.985 | locus YDR069C, strain doa4, hits give low values 0.999 | locus YDR137W, strain rgp1, hits give low values 0.937 | locus YDR159W, strain sac3, hits give low values 0.993 | locus YDR195W, strain ref2 1.02 | locus YDR297W, strain sur2, hits give low values 0.988 | locus YDR334W, strain swr1, hits give low values 0.965 | locus YDR335W, strain msn5, hits give low values 0.975 | locus YDR392W, strain spt3, hits give low values 0.882 | locus YEL003W, strain gim4, hits give low values 0.981 | locus YEL037C, strain rad23, hits give low values 0.994 | locus YEL061C, strain CIN8 (second series), hits give low values 0.993 | locus YER015W, strain faa2, hits give low values 0.995 | locus YER016W, strain bim1, hits give low values 0.991 | locus YER111C, strain swi4, hits give low values 0.995 | locus YER155C, strain BEM2 (second series), hits give low values 1.02 | locus YFR010W, strain ubp6, hits give low values 0.979 | locus YGL167C, strain pmr1, hits give low values 0.986 | locus YGL173C, strain kem1, hits give low values 0.994 | locus YGL227W, strain vid30, hits give low values 1 | locus YGL240W, strain doc1, hits give low values 1.01 | locus YGL253W, strain hxk2, hits give low values 0.994 | locus YHR013C, strain ard1, hits give low values 0.947 | locus YHR027C, strain rpn1, hits give low values 0.982 | locus YHR030C, strain SLT2, hits give low values 0.951 | locus YHR079C, strain IRE1, hits give low values 0.964 | locus YHR142W, strain chs7, hits give low values 0.927 | locus YJL092W, strain hpr5, hits give low values 0.974 | locus YJL095W, strain BCK1 (second series), hits give low values 0.992 | locus YJL095W, strain BCK1, hits give low values 0.969 | locus YJL115W, strain asf1, hits give low values 0.974 | locus YJL129C, strain trk1, hits give low values 0.921 | locus YJL154C, strain vps35, hits give low values 0.995 | locus YJL164C, strain tpk1, hits give low values 0.97 | locus YJL166W, strain qcr8, hits give low values 0.99 | locus YJL187C, strain SWE1, hits give low values 0.992 | locus YJR066W, strain TOR1, hits give low values 0.928 | locus YKL160W, strain elf1, hits give low values 0.957 | locus YKR026C, strain gcn3, hits give low values 0.997 | locus YKR091W, strain srl3, hits give low values 0.991 | locus YLL001W, strain dnm1, hits give low values 0.986 | locus YLL026W, hits give low values 0.989 | locus YLL041C, strain sdh2, hits give low values 0.977 | locus YLR027C, strain aat2, hits give low values 0.978 | locus YLR113W, strain HOG1, hits give low values 0.983 | locus YLR221C, strain rsa3, hits give low values 0.962 | locus YLR258W, strain gsy2, hits give low values 1.01 | locus YLR262C, strain YPT6 (second series), hits give low values 0.912 | locus YLR320W, strain mms22, hits give low values 0.967 | locus YLR342W, strain FKS1, hits give low values 0.993 | locus YLR357W, strain rsc2, hits give low values 1.01 | locus YLR370C, strain arc18, hits give low values 0.981 | locus YLR384C, strain iki3, hits give low values 1 | locus YML120C, strain ndi1, hits give low values 0.959 | locus YMR058W, strain fet3, hits give low values 0.988 | locus YMR125W, strain sto1, hits give low values 0.984 | locus YMR129W, hits give low values 1 | locus YMR205C, strain PFK2, hits give low values 1.04 | locus YMR231W, strain pep5, hits give low values 1.01 | locus YNL071W, strain lat1, hits give low values 0.963 | locus YNL183C, strain NPR1, hits give low values 0.944 | locus YNL209W, strain ssb2, hits give low values 0.989 | locus YNL248C, strain rpa49, hits give low values 0.933 | locus YNL322C, strain KRE1 (second series), hits give low values 0.983 | locus YNR049C, strain mso1, hits give low values 0.986 | locus YOR001W, strain rrp6, hits give low values 0.923 | locus YOR070C, strain gyp1, hits give low values 0.987 | locus YOR080W, strain dia2, hits give low values 0.984 | locus YOR083W, strain WHI5, hits give low values 0.934 | locus YOR106W, strain vam3, hits give low values 0.94 | locus YOR231W, strain MKK1, hits give low values 0.97 | locus YOR265W, strain rbl2, hits give low values 0.989 | locus YOR270C, strain vph1, hits give low values 0.924 | locus YOR290C, strain snf2, hits give low values 0.927 | locus YPL051W, strain arl3, hits give low values 0.964 | locus YPL078C, strain atp4, hits give low values 0.951 | locus YPL106C, strain sse1, hits give low values 0.971 | locus YPL240C, strain hsp82, hits give low values 0.97 | locus YPL256C, strain CLN2, hits give low values 0.98
